From PubChem
This is a sample that favours compounds with a hit; in the whole collection about 1.7% have one here.
ATG4B inhibitor: ATG4B (human) cysteine protease inhibition | Q9Y4P1 | ATG4B cleavage of LC3-PLA2, NBD-HPC fluorescence, 1 h | inhibition, % at 8.33 µM | 0.51% of 340,000 active | AID 504462; in the data active = inhibition above about 40%
SUMO1-SIM PPI: SUMO1-SIM interaction modulation; P63165; SUMO1 binding to a labelled peptide, TR-FRET, 1 h; inhibition, % at 20 µM; 0.33% of 360,000 active; in the data active = inhibition above about 37%
Neddylation inh: cullin neddylation inhibition | P61081+Q13564 | TR-FRET cullin neddylation, biochemical | inhibition, % at 25 µM | 0.58% of 360,000 active | AID 651699; in the data active = inhibition above about 36%
Rin1-Abl PPI inh: blocks binding of human Rin1 to Abl | inhibition, % at 7.35 µM | 0.4% of 360,000 active | AID 588664 | TR-FRET Rin1/Abl binding, biochemical | P00519+Q13671; in the data active = inhibition above about 5%, passing the limit was not always enough
* = called active by the depositor; x = no result given.

SMILES	ATG4B inhibitor	SUMO1-SIM PPI	Neddylation inh	Rin1-Abl PPI inh
CCOC(=O)C1=C(COc2ccccc2)NC(=O)NC1c1ccc(Br)cc1 (centres undefined)	7	47*	-5	0
Nc1ccccc1S(=O)(=O)c1ccccc1N	-3	6	5	0
COc1ccc2oc(C(=O)NNC(=O)c3ccc(F)cc3)c(C)c2c1	-7	0	42*	0
CCCC(=O)N(C1CC(C)C(C#N)(C#N)C1(C#N)C#N)N(C)C (centres undefined)	-2	1	53*	-2
CCCS(=O)(=O)NC(=O)C1(C)CCN(C(=O)c2c(F)cccc2F)C1 (centres undefined)	x	7	-3	4
Cc1cccc2c(=O)n(C(=O)c3ccccc3)c(N)nc12	x	2	6	-5
Oc1cccc(CN2CCOCC2)c1O	5	-5	-17	13*
O=C(N/N=C/c1ccccc1O)C1CC(=O)N(c2ccc(Cl)cc2)C1 (centres undefined)	-6	1	51*	-3
COc1ccc(-c2nnc(-c3ccc(F)cc3)o2)cc1	1	4	26	1
Cc1cccc(CN2CCN(C3CN(Cc4cn(Cc5ccccc5C(F)(F)F)nn4)S(=O)(=O)C3)CC2)c1 (centres undefined)	x	6	-5	2
NS(=O)(=O)c1ccc(NCc2c(F)cccc2Cl)cc1	22	-1	-5	4
O=[N+]([O-])c1ccc(-c2cc(-c3ccc(Cl)cc3)n[nH]2)cc1	1	47*	0	0
Cc1ccc(-c2nn(-c3ccccc3)cc2/C=C(\C#N)c2cccc(C#N)c2)o1	-1	-4	37*	-5
N=C1CCC(=N)c2c1c(O)c1ccccc1c2O	-3	44*	-49	-3
O=C(N=Nc1c(O)[nH]c2ccc([N+](=O)[O-])cc12)c1ccccc1Cl	-6	18	-33	-5
Nc1c(Cl)ncnc1N/N=C/c1ccccn1	-2	x	x	x
COc1cc(OC)c(NS(=O)(=O)c2cc(C(=O)NCCCN3CCOCC3)ccc2C)cc1Cl	x	-1	-5	-3
c1ccc(CSc2nnc(-c3ccco3)o2)cc1	-5	44*	5	0
COCCCNc1cc(C)nc2ccccc12	-9	0	-2	0
O=C(Nc1sc2c(c1C(=O)O)CCCC2)c1ccc(Cl)cc1	23	-8	29	0
COCCCN1C(=O)C(CC(=O)NCCCN(C)C)CC(C(=O)N2CCOCC2)=C1C (centres undefined)	x	2	0	-1
CCCCN1C(=O)C(CC(=O)NC2CC2)CC(C(=O)N(CC)CC)=C1C (centres undefined)	x	1	1	-5
Cc1ccc2nc3n(c(=O)c2c1)-c1cc2ccccc2cc1C(=O)NC3Cc1ccccc1 (centres undefined)	x	-1	-9	-3
CCOn1c(=O)c[n+]([O-])c2ccccc21	1	-23	49*	3
CC(=O)Nc1cc(-c2ccc(N)cc2)cn2c(-c3cccc(C(F)(F)F)c3)cnc12	x	-8	32	1
SMILES	ATG4B inhibitor	SUMO1-SIM PPI	Neddylation inh	Rin1-Abl PPI inh
Cc1cccc(C)c1C(O)c1ncc(-c2cccc3ccccc23)[nH]1 (centres undefined)	x	-9	x	0
CCCN1c2cccc3cccc(c23)S1(=O)=O	-6	-11	48*	-1
COC(=O)CCCn1cc(CN2CC(N3CCCCC3)CS2(=O)=O)nn1 (centres undefined)	x	3	3	x
CCOC(=O)c1c(NC(=O)c2ccco2)n(C2CCCCC2)c2nc3ccccc3nc12	1	40*	x	4
CC(=O)OC[C@@H]1CN(Cc2ccccc2)C[C@H](n2cnc3c(NC4CCCC4)ncnc32)O1	x	-7	9	-3
C[C@@H](CN1C(=O)C(=O)NC[C@@H]1Cc1ccc(O)cc1)NC(=O)Cc1ccccc1	0	42*	-13	0
CC1(Oc2ccccc2)CCN(Cc2ccc(-c3ccccn3)cc2)C1 (centres undefined)	x	-2	-7	-6
C=C(C)C(=O)Nc1cccc(C2=NOC3(C2)C[C@@H](C(N)=O)N(C(=O)CC(c2ccccc2)c2ccccc2)C3)c1 (some centres undefined)	-33	77*	-25	1
Cc1ccc(S(=O)(=O)N2CCN(C(=O)COC(=O)COc3ccc(Cl)cc3C)CC2)c(C)c1	-18	3	-8	3
O=C(NC1CCCCC1)OC1CC2CC1[C@H]1CCCCN1C2=O (some centres undefined)	x	-2	3	x
O=C(Nc1ccccc1)NN(C(=O)CCl)c1ccccc1	3	70*	-3	1
CC(C)C[C@@H](COCc1ccc([N+](=O)[O-])cc1)N1CCN(C(=O)c2ccc(C(F)(F)F)cc2)CCC1=O	x	-3	-13	x
Fc1c(F)c(C(F)(F)F)c(F)c(F)c1N/N=C\c1cccs1	15	41*	-1	1
c1ccc(-c2nc3ccccn3c2NC2CCCC2)nc1	1	-6	39*	-2
CNc1cccnc1C=NNC(N)=S	6	33	47*	-9
C=CCCC1CN(CCCC)S(=O)(=O)c2c(F)cccc2O1 (centres undefined)	-3	4	5	0
COc1ccc(CNc2oc(COc3ccc(Cl)cc3)nc2C#N)cc1	-1	4	1	1
COCCN1C[C@@H](CO)O[C@@H](n2cnc3c(NC(C)C)ncnc32)C1	x	11	-3	-1
CCOC(=O)[C@]12CCCC=C1N(CCC1=CCCCC1)C(=O)[C@H](CC(=O)NCC13CC4CC(CC(C4)C1)C3)C2	x	-2	-3	x
CCN=C1S/C(=C\c2ccc(-c3cccc(C(=O)O)c3)o2)C(=O)N1CC	6	-2	49*	4
COC(=O)[C@@]12C[C@@H](CC(=O)N3CCN(C(=O)c4ccco4)CC3)C(=O)N(Cc3ccccc3)C1=CCC(C)(C)C2	x	-1	8	x
COc1cccc(N=c2oc3ccccc3cc2-c2nc3ccccc3[nH]2)c1	7	-18	42*	-6
O=C(NCCc1ccccc1)Nc1nnc([C@@H]2C[C@H](O)[C@@H](CO)O2)s1	x	3	5	-3
CN(C)CCNc1ncnc2c1ncn2[C@H]1CN(Cc2cccs2)C[C@@H](CO)O1	x	-4	-5	-2
COc1ccc(S(=O)(=O)c2c(N)n(Cc3ccco3)c3nc4ccccc4nc23)cc1	8	41*	x	-5
COc1ccc(Cn2c(-c3ccco3)nc3c(c(=O)c4ccccc4n3C)c2=O)cc1	3	45*	-53	-2
COc1ccc(C(=O)Nc2ccccc2C(=O)NC(Cc2ccc(O)cc2)C(=O)NNC(=O)c2ccc(C)cc2)cc1 (centres undefined)	-19	78*	x	-11
COc1ccc(/C=C2\CCn3c2nc2cc(C(=O)O)ccc2c3=O)cc1O	0	3	-31	-3
NC(=S)NN=C1CSSC1	x	-8	5	0
